{
  "source": "ChEMBL document CHEMBL3988442",
  "about": "“University of Dundee, Small-Polar-MMV Screening Library” (2021)",
  "note": "Screen size: about 53,000 compounds; about 900 (1.7%) showed an effect of 50% or more. The list comes from a sample in which strong results are over-represented; it also holds similar structures and randomly drawn compounds.",
  "data": [
    {"system": "Mycobacterium tuberculosis", "experiment": "Cornell - Phenotypic assay to identify agents that inhibit growth of Mycobacterium tuberculosis", "format": "functional", "parameters": "scale not given: direction of the effect not stated beside the values", "details": "10 mM as filed; unlikely as a test dose", "units": {"Percent Effect": "%"}, "values": [
      {"smiles": "Cc1cc(N2CCC(Cc3ccccc3)CC2)ncn1", "Percent Effect": 22.55},
      {"smiles": "Cc1ccc(-c2cc(C(=O)NCCC3=CCCCC3)[nH]n2)o1", "Percent Effect": 52.86},
      {"smiles": "CN(C)c1nccc(C2CCN(C3CCCCC3O)CC2)n1", "note": "(stereo not drawn)", "Percent Effect": -26.39},
      {"smiles": "O=C(Nc1nc2c(s1)CN(C(=O)NCc1cccs1)CC2)C1CC1", "Percent Effect": 25.74},
      {"smiles": "Cc1csc(CN2CCC[C@]3(C[C@H](OCC4CC4)CO3)C2)n1", "Percent Effect": 14.79},
      {"smiles": "Cc1[nH]ccc1C(=O)N(Cc1ccc(O)cc1)CC1CC1", "Percent Effect": 103.8},
      {"smiles": "Cc1cc(NC(=O)CN2CCN(C3CCCC3)C(=O)C2)nn1C", "Percent Effect": 12.31},
      {"smiles": "CNc1nc2c(s1)C(c1c(Cl)cccc1Cl)CC(=O)N2", "note": "(stereo not drawn)", "Percent Effect": 107.9},
      {"smiles": "O=C1NCC(C(=O)Nc2ncc(Cc3ccccc3)s2)N1", "note": "(stereo not drawn)", "Percent Effect": -21.97},
      {"smiles": "Fc1cc(Oc2ccc(C(F)(F)F)cn2)cc(F)c1CN1CCCC1", "Percent Effect": 17.52},
      {"smiles": "CCc1ccc(CN(C(=O)CCn2cc(S(N)(=O)=O)cn2)C2CC2)cc1", "Percent Effect": -10.53},
      {"smiles": "O=C(c1cc(-c2ccn(CC3CC3)n2)n2ccccc12)N1CCCO1", "Percent Effect": 45.3},
      {"smiles": "CN(Cc1cccs1)C1CCC[C@@H]2CN(C(=O)c3cccn3C)C[C@H]12", "note": "(stereo partly drawn)", "Percent Effect": 28.44},
      {"smiles": "CSCCCN1CCN(c2ccc(Cl)cn2)CC1", "Percent Effect": 62.54},
      {"smiles": "COc1ccc(C2CN(c3nc(C)cc(C)n3)CCN2C(C)=O)cc1", "note": "(stereo not drawn)", "Percent Effect": 37.66},
      {"smiles": "COc1ccccc1C(=O)N1CC(=O)N(CC(C)C)CC(O)C1", "note": "(stereo not drawn)", "Percent Effect": 11.6},
      {"smiles": "CN(C)CCOC1CC2(CCN(c3cnccn3)CC2)c2ccccc21.O=C(O)C(F)(F)F", "note": "(stereo not drawn)", "Percent Effect": -38.38},
      {"smiles": "CCc1ccc(NC(=O)c2ncc(C(N)=O)cc2Cl)cc1F", "Percent Effect": 15.72},
      {"smiles": "COCCNC(=O)C(C)n1nc(-c2ccc(C)o2)cc(N)c1=O", "note": "(stereo not drawn)", "Percent Effect": -59.92},
      {"smiles": "COCC(=O)NC(c1ccccc1)c1ccc2c(c1)CCCO2", "note": "(stereo not drawn)", "Percent Effect": 34.89},
      {"smiles": "CC(O)c1cccc(Nc2nc(NCCO)c3ccccc3n2)c1", "note": "(stereo not drawn)", "Percent Effect": -13.85},
      {"smiles": "Oc1cc(C2CCCN(Cc3cccs3)C2)nc(-c2ccccn2)n1", "note": "(stereo not drawn)", "Percent Effect": 76.98},
      {"smiles": "CCOc1ccc(NC(C)=O)cc1S(=O)(=O)Nc1nccs1", "Percent Effect": 7.151},
      {"smiles": "NC(=O)N1CCCN(Cc2cc(F)cc(Br)c2)CC1", "Percent Effect": 17.84},
      {"smiles": "Cc1cc(C(=O)NC2CCN(CC(N)=O)CC2)nn1C(C)(C)C", "Percent Effect": 11.5},
      {"smiles": "COc1cccc(CNc2ccc(F)c(Cl)c2)c1O", "Percent Effect": 58.04},
      {"smiles": "Cc1nn(C)c(C)c1CC(=O)N1CCCC(CNS(C)(=O)=O)C1", "note": "(stereo not drawn)", "Percent Effect": -13.44},
      {"smiles": "Cc1ccc2cc(C(=O)N3CCCN(C)CC3)ccc2n1", "Percent Effect": -5.453},
      {"smiles": "COCc1nc2c(o1)CN(C(=O)NCc1ccccc1)C2", "Percent Effect": -49.74},
      {"smiles": "O=C(Nc1cccn(Cc2ccc(F)cc2)c1=O)c1cnc[nH]1", "Percent Effect": 15.84},
      {"smiles": "Cc1cccc(NC2CCN(C(=O)Nc3cc(F)cc(F)c3)CC2)n1", "Percent Effect": -33.08},
      {"smiles": "Cc1cc(C)c2c(N3CCN(C(=O)N4CCOCC4)CC3)ncnc2n1", "Percent Effect": -18.35},
      {"smiles": "Cc1cnc(NC(=O)N2CCCC2)s1", "Percent Effect": 13.69},
      {"smiles": "Cc1cc(NCc2ccco2)nc2[nH]nc(N)c12", "Percent Effect": 73.02},
      {"smiles": "COc1ccc(-c2noc(CN3CC(n4cc(C)cn4)C3)n2)cc1", "Percent Effect": 22.62},
      {"smiles": "Cc1nc(N2CCCC2)nc2c1CCN(Cc1ccoc1)CC2.O=C(O)C(F)(F)F", "Percent Effect": 56.27},
      {"smiles": "CC(C(=O)NCC(C)(C)c1ccc2c(c1)OCCO2)n1cncn1", "note": "(stereo not drawn)", "Percent Effect": -4.418},
      {"smiles": "Cc1csc(N2CCCN(C(=O)c3csc(C)n3)CC2)n1", "Percent Effect": 20.78},
      {"smiles": "CN(C)CCn1c(=O)oc2ccc(NC(=O)CSc3ccccc3)cc21", "Percent Effect": 68.34},
      {"smiles": "CCCn1nnnc1CN(C)C(C)c1ccc(C)cc1", "note": "(stereo not drawn)", "Percent Effect": 18.09},
      {"smiles": "CNC(=O)c1cccc(C2CNCCN2C(=O)C2CCNCC2)c1", "note": "(stereo not drawn)", "Percent Effect": 0.2477},
      {"smiles": "c1ccc(N(CCn2cncn2)CC2CC2)cc1", "Percent Effect": -28.11},
      {"smiles": "Cc1cc(C(F)F)nn1C(C)C(=O)NCc1ncc[nH]1", "note": "(stereo not drawn)", "Percent Effect": 51.24},
      {"smiles": "CC(C)(C)n1ncc2c(=O)[nH]c(N3CC(O)C3)nc21", "Percent Effect": -9.536},
      {"smiles": "O=C(O)C(F)(F)F.c1ccc(CN2CCc3ncnc(-c4ccsc4)c3CC2)nc1", "Percent Effect": 15.9},
      {"smiles": "CCN(CC(C)C#N)C(=O)CNc1cc(Cl)ccc1C(N)=O", "note": "(stereo not drawn)", "Percent Effect": -0.05585},
      {"smiles": "Cc1nonc1CNC(=O)C(C)Oc1cccc(F)c1", "note": "(stereo not drawn)", "Percent Effect": 53.11},
      {"smiles": "Cl.NC1CCc2nc(-c3ccncc3)nc(Nc3cccc(F)c3)c2C1", "note": "(stereo not drawn)", "Percent Effect": 61.47},
      {"smiles": "O=C(O)C(F)(F)F.O=C1COC2(CCN(Cc3cccs3)CC2)CN1c1cncnc1", "Percent Effect": 13.06},
      {"smiles": "COc1ccc(CNC(=O)Nc2ccc(S(=O)(=O)C(F)F)cc2)cc1", "Percent Effect": 13.14},
      {"smiles": "CN(C(=O)c1ccon1)[C@@H]1CCC[C@@H](Oc2ccccc2)[C@@H]1O", "Percent Effect": -13.46},
      {"smiles": "O=C(Nc1ccccc1)c1ccc(NCc2nccs2)nn1", "Percent Effect": 40.64},
      {"smiles": "O=C(NCCn1ccnc1)N1CCN(c2nccs2)CC1", "Percent Effect": -3.95},
      {"smiles": "COCCC(=O)N1CCCC1c1nc(C)c2c(n1)N(C)C(=O)CC2", "note": "(stereo not drawn)", "Percent Effect": 9.481},
      {"smiles": "CCC(=O)N1CCCCC[C@@H]2[C@@H]1[C@H](c1cccc(F)c1)CN2C", "Percent Effect": -24.01},
      {"smiles": "CC(CO)NC(=O)c1ccc(NCc2ccc(F)c(F)c2)cc1", "note": "(stereo not drawn)", "Percent Effect": 4.78},
      {"smiles": "O=C(NC1CCCN(c2ccccn2)C1)C1(c2ccccc2F)CC1", "note": "(stereo not drawn)", "Percent Effect": -27.34},
      {"smiles": "CCn1cc(CN2CCC(c3ncc(Cl)cc3S(C)(=O)=O)CC2)c(C)n1", "Percent Effect": 37.62},
      {"smiles": "O=C(CN1CCc2cncnc2C1)Nc1ccc(Cl)cn1", "Percent Effect": -14.12},
      {"smiles": "Cc1ccc(NCc2cccc3cn[nH]c23)cc1OC1CCOC1", "note": "(stereo not drawn)", "Percent Effect": 50.19},
      {"smiles": "COc1cccc(-c2nc(C)c(C(=O)N[C@H](CO)CCSC)s2)c1", "Percent Effect": 3.237},
      {"smiles": "Cc1[nH]ncc1CCCNC(=O)Nc1ccc2c(c1)OC1(CCCC1)O2", "Percent Effect": 72.51},
      {"smiles": "CCC(NC(=O)NCC(=O)NC(C)C)c1cc(F)ccc1F", "note": "(stereo not drawn)", "Percent Effect": 5.032},
      {"smiles": "O=C(CSC1CCCC1)N1CCN(c2ccc(-n3cncn3)nn2)CC1", "Percent Effect": -7.169},
      {"smiles": "COc1ccccc1NC(=O)CC(C)NCc1scnc1C", "note": "(stereo not drawn)", "Percent Effect": -11.77},
      {"smiles": "CC(=O)N1CCC(C(=O)N2CCC2c2nc(-c3ccc(C)s3)no2)CC1", "note": "(stereo not drawn)", "Percent Effect": -6.67},
      {"smiles": "CCn1nccc1C(=O)Nc1nc(C)c(C(C)=O)s1", "Percent Effect": 37.96},
      {"smiles": "CSCc1ccc(N2CCN(c3ccc(Cl)cn3)CC2)nc1", "Percent Effect": -11.59}
    ]}
  ]
}
